Test [1] in a line: NCI Yeast Anticancer Drug Screen. Data for the rad50 strain (AID 155).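 Note: 0% = growth of vehicle-only cultures of the same strain.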 The note with it: S. cerevisiae rad50 strain growth inhibition, stronger effect = higher value. The procedure, abridged:
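Growth of the mutant yeast was measured after compound exposure and referenced to vehicle-treated cultures.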

The nature of test [2]: NCI Yeast Anticancer Drug Screen. Data for the mec2-1 strain (AID 157). The note with it: S. cerevisiae mec2-1 strain, stronger effect = higher value. The procedure, abridged: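 mec2-1 yeast strain, carrying an alteration in DNA damage repair or cell cycle control, was exposed to compounds; growth inhibition was measured relative to vehicle-treated controls.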
The nature of test [3]: NCI Yeast Anticancer Drug Screen. Data for the sgs1 mgt1 strain (AID 161).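 Note: 0% = growth of cultures given vehicle only.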 To be noted: S. cerevisiae sgs1 mgt1 strain, stronger effect = higher value. Put shortly: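 Yeast cells carrying a defined DNA-repair defect were exposed to test compounds. Growth inhibition was measured relative to vehicle-treated controls.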
The nature of test [4]: NCI Yeast Anticancer Drug Screen. Data for the cln2 rad14 strain (AID 165).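 Note: 0% = growth equal to vehicle treated cultures.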 To be noted: S. cerevisiae cln2 rad14 strain, stronger effect = higher value. Put shortly: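 Yeast carrying cln2 and rad14 alterations (cell cycle control and DNA damage repair) were exposed to compounds. Growth inhibition was measured against vehicle-treated controls.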
Test [5] can be described thus: NCI Yeast Anticancer Drug Screen. Data for the bub3 strain (AID 167). To be noted: S. cerevisiae bub3 mutant strain, stronger effect = higher value. The procedure, abridged:
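Whole-cell yeast assay. The mutant strain was incubated with compounds, and growth inhibition was determined by comparison with vehicle-treated cells.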

Test [6] in a line: NCI Yeast Anticancer Drug Screen. Data for the mlh1 rad18 strain (AID 175). The note with it: S. cerevisiae mlh1 rad18 strain growth inhibition, stronger effect = higher value. Put shortly:
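Growth inhibition of the yeast strain was measured after compound exposure and expressed relative to vehicle-treated controls. The strain carries defined defects in DNA damage repair.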

Setting [7] is: at 5.0 µM (retest, dose inferred, filed as 0.5).
Where [8] appears, read: at 50.0 µM (retest, dose inferred, filed as 5.0).

Among the data in PubChem BioAssay (NCI) are growth inhibition values, retold here.

Each structure is given as a SMILES string. The panel holds about 79,000 compounds, 15% with a hit somewhere; the sample as a whole holds those more often. Values without a mark were called inactive. Active and inactive are the calls of the source. Cut-off read from the data, not from the text of the source: active = growth inhibition above about 70%; inactive = the rest.

Turning to `CCC1=C(c2ccccc2)C(O)(c2ccccc2)C(CC)C1=O` (stereo not given), the growth inhibition is -3% in test [1] (setting [7]); 99% (active) in test [1] (setting [8]); 94% (active) in test [1] (at 50.0 µM); -5% in test [2] (setting [7]); 99% (active) in test [2] (setting [8]); 92.5% (active) in test [2] (at 50.0 µM). Moreover, the growth inhibition in test [3] (setting [7]) is -7%; in test [3] (setting [8]), 99% (active); in test [3] (at 50.0 µM), 97.3% (active); in test [4] (setting [7]) it was 5%; in test [4] (setting [8]) it was 99% (active); in test [4] (at 50.0 µM), 92.2% (active). The growth inhibition in test [5] (setting [7]) was -4%; in test [5] (setting [8]), 99% (active); in test [5] (at 50.0 µM), 97.7% (active); in test [6] (setting [7]), -2%; in test [6] (setting [8]), 98% (active); in test [6] (at 50.0 µM) it was 97.8% (active).

On to `N#COc1ccc(Oc2ccc(OC#N)cc2)cc1`, for which the growth inhibition in test [1] (setting [7]) was -4%; in test [1] (setting [8]), -3%; in test [1] (at 50.0 µM) it was -12.9%; in test [2] (setting [7]), -30%; in test [2] (setting [8]) it was 14%; in test [2] (at 50.0 µM), -22.8%. The growth inhibition in test [3] (setting [7]) was 26%; in test [3] (setting [8]) it was -3%; in test [3] (at 50.0 µM) it was 90.2% (active); in test [4] (setting [7]), -2%; in test [4] (setting [8]), 29%; in test [4] (at 50.0 µM) it was 25.8%. Moreover, the growth inhibition in test [5] (setting [7]) was -5%; in test [5] (setting [8]), 46%; in test [5] (at 50.0 µM), 40%; in test [6] (setting [7]) it was -12%; in test [6] (setting [8]) it was -15%; in test [6] (at 50.0 µM), 25.3%.

Regarding `CN(C)c1ccc(/C=C/c2ccnc3ccccc23)c(O)c1`, the growth inhibition was 0% in test [1] (setting [7]); -6% in test [1] (setting [8]); 57% in test [1] (at 50.0 µM); -4% in test [2] (setting [7]); -4% in test [2] (setting [8]); 28.6% in test [2] (at 50.0 µM). Also, the growth inhibition was 0% in test [3] (setting [7]); -6% in test [3] (setting [8]); 58.9% in test [3] (at 50.0 µM); 3% in test [4] (setting [7]); -3% in test [4] (setting [8]); 34% in test [4] (at 50.0 µM). In addition, the growth inhibition in test [5] (setting [7]) was -4%; in test [5] (setting [8]), -6%; in test [5] (at 50.0 µM), 40.9%; in test [6] (setting [7]), -8%; in test [6] (setting [8]), -2%; in test [6] (at 50.0 µM), 68.8%.

With `O=C(Oc1c(I)ccccc1=O)c1ccc([N+](=O)[O-])cc1`, the growth inhibition in test [1] (setting [7]) is 39%; in test [1] (setting [8]) it was 98% (active); in test [1] (at 50.0 µM), 99.2% (active); in test [2] (setting [7]), 57%; in test [2] (setting [8]) it was 99% (active); in test [2] (at 50.0 µM), 99.3% (active). For the same molecule, the growth inhibition in test [3] (setting [7]) is 73% (active); in test [3] (setting [8]), 99% (active); in test [3] (at 50.0 µM), 99.3% (active); in test [4] (setting [7]), 13%; in test [4] (setting [8]), 98% (active); in test [4] (at 50.0 µM) it was 99.2% (active). The growth inhibition in test [5] (setting [7]) was 21%; in test [5] (setting [8]), 98% (active); in test [5] (at 50.0 µM) it was 99% (active); in test [6] (setting [7]) it was 94% (active); in test [6] (setting [8]), 99% (active); in test [6] (at 50.0 µM), 99.5% (active).

With `COc1ccc(Cc2ccccc2C(=O)O)c2ccccc12`, the growth inhibition is 97% (active) in test [1] (setting [7]); 96% (active) in test [1] (setting [8]); 99.1% (active) in test [1] (at 50.0 µM); 98% (active) in test [2] (setting [7]); 98% (active) in test [2] (setting [8]); 99.2% (active) in test [2] (at 50.0 µM). In addition, the growth inhibition is 97% (active) in test [3] (setting [7]); 99% (active) in test [3] (setting [8]); 99.5% (active) in test [3] (at 50.0 µM); 95% (active) in test [4] (setting [7]); 96% (active) in test [4] (setting [8]); 98.7% (active) in test [4] (at 50.0 µM). The growth inhibition in test [5] (setting [7]) is 96% (active); in test [5] (setting [8]) it was 98% (active); in test [5] (at 50.0 µM), 98.9% (active); in test [6] (setting [7]) it was 97% (active); in test [6] (setting [8]) it was 98% (active); in test [6] (at 50.0 µM), 99% (active).

Turning to `CC(C)(C)CC(C)(C)NCc1cc(Cl)cc(Cc2cc(Cl)ccc2O)c1O`, the growth inhibition in test [1] (setting [7]) is 10%; in test [1] (setting [8]), 97% (active); in test [1] (at 50.0 µM), 28.9%; in test [2] (setting [7]) it was 9%; in test [2] (setting [8]), 98% (active); in test [2] (at 50.0 µM), 46%. Also, the growth inhibition was 8% in test [3] (setting [7]); 98% (active) in test [3] (setting [8]); 48.7% in test [3] (at 50.0 µM); -4% in test [4] (setting [7]); 94% (active) in test [4] (setting [8]); 16.8% in test [4] (at 50.0 µM). Moreover, the growth inhibition in test [5] (setting [7]) is 4%; in test [5] (setting [8]) it was 98% (active); in test [5] (at 50.0 µM), 20.4%; in test [6] (setting [7]), 19%; in test [6] (setting [8]), 98% (active); in test [6] (at 50.0 µM), 78.7% (active).

As to `CCOC(=O)C1SC(=Nc2cccc(Cl)c2C)N=C1C` (stereo not given), the growth inhibition was 22% in test [1] (setting [7]); 83% (active) in test [1] (setting [8]); 85.3% (active) in test [1] (at 50.0 µM); 24% in test [2] (setting [7]); 72% (active) in test [2] (setting [8]); 88.1% (active) in test [2] (at 50.0 µM). For the same molecule, the growth inhibition was 23% in test [3] (setting [7]); 91% (active) in test [3] (setting [8]); 82% (active) in test [3] (at 50.0 µM); 27% in test [4] (setting [7]); 73% (active) in test [4] (setting [8]); 86% (active) in test [4] (at 50.0 µM). Further, the growth inhibition was 34% in test [5] (setting [7]); 88% (active) in test [5] (setting [8]); 89.4% (active) in test [5] (at 50.0 µM); 38% in test [6] (setting [7]); 91% (active) in test [6] (setting [8]); 86.2% (active) in test [6] (at 50.0 µM).

As for `O=c1c2ccccc2c2ccccc2n1O`, the growth inhibition in test [1] (setting [7]) is 93% (active); in test [1] (setting [8]), 92% (active); in test [1] (at 50.0 µM), 97.5% (active); in test [2] (setting [7]) it was 95% (active); in test [2] (setting [8]), 95% (active); in test [2] (at 50.0 µM) it was 97% (active). Also, the growth inhibition was 93% (active) in test [3] (setting [7]); 94% (active) in test [3] (setting [8]); 96.5% (active) in test [3] (at 50.0 µM); 76% (active) in test [4] (setting [7]); 89% (active) in test [4] (setting [8]); 93.8% (active) in test [4] (at 50.0 µM). Further, the growth inhibition was 88% (active) in test [5] (setting [7]); 91% (active) in test [5] (setting [8]); 95% (active) in test [5] (at 50.0 µM); 94% (active) in test [6] (setting [7]); 94% (active) in test [6] (setting [8]); 98.3% (active) in test [6] (at 50.0 µM).

Take `CCC(C(c1ccc(Cl)cc1)c1ccc(Cl)c(Cl)c1)[N+](=O)[O-]` (stereo not given): the growth inhibition in test [1] (setting [7]) is 4%; in test [1] (setting [8]), 12%; in test [1] (at 50.0 µM), 8.3%; in test [2] (setting [7]) it was 0%; in test [2] (setting [8]) it was 17%; in test [2] (at 50.0 µM), -4.05%. The growth inhibition in test [3] (setting [7]) was 4%; in test [3] (setting [8]), 12%; in test [3] (at 50.0 µM), 14.1%; in test [4] (setting [7]) it was 4%; in test [4] (setting [8]), 30%; in test [4] (at 50.0 µM), 34%. For the same molecule, the growth inhibition was 19% in test [5] (setting [7]); 38% in test [5] (setting [8]); 47.5% in test [5] (at 50.0 µM); 1% in test [6] (setting [7]); 32% in test [6] (setting [8]); 5.3% in test [6] (at 50.0 µM).

Consider `Oc1cccc(-c2nc(-c3ccccc3)c(-c3ccccc3)[nH]2)c1`, for which the growth inhibition in test [1] (setting [7]) is 57%; in test [1] (setting [8]) it was 58%; in test [1] (at 50.0 µM), 98.5% (active); in test [2] (setting [7]) it was -2%; in test [2] (setting [8]), 22%; in test [2] (at 50.0 µM), 98.8% (active). In addition, the growth inhibition was 29% in test [3] (setting [7]); 69% in test [3] (setting [8]); 53.1% in test [3] (at 50.0 µM); 8% in test [4] (setting [7]); 22% in test [4] (setting [8]); 99.2% (active) in test [4] (at 50.0 µM). Besides, the growth inhibition in test [5] (setting [7]) was 32%; in test [5] (setting [8]) it was 43%; in test [5] (at 50.0 µM), 98.8% (active); in test [6] (setting [7]), 29%; in test [6] (setting [8]), 43%; in test [6] (at 50.0 µM), 98.5% (active).
